According to PubChem BioAssay (Tox21):
Inconclusive results are not listed. Values without a mark were called inactive. The source made the active and inactive calls. Calls come from the whole dose curve; as a rule, active = well fitted cell-killing curve with a large enough effect in the repeat runs; inconclusive = weak or mixed curves, or effect the other way; inactive = flat fitted curve, though single readings scatter.

Experiment: Caspase-3/7 induction in HepG2 cells by small molecules, qHTS cell viability counter screen (AID 1346981); note: nearly all actives have a fitted effect of over 30% in size
Conditions: CellTiter-Fluor fluorescence, 17 h; series mostly up to 92.4 µM; activity change, negative = cytotoxicity: at the top concentration
Description: U.S. Tox21 Program National Center for Advancing Translational Sciences [NCATS] NIH Chemical Genomics Center [NCGC] U.S. Environmental Protection Agency [EPA] National Institutes of Environmental Health Sciences [NIEHS] National Toxicology Program [NTP] U.S. Food and Drug Administration [FDA] Tox21 Assay Overview: Apoptosis is a process of programmed cell death and plays a central role in the development of multicellular organisms. It is a highly regulated process and induces cell death by activating caspases, which are the members of cysteine aspartic acid-specific protease (caspase) family. Caspases involved in apoptosis are classified by their mechanism of action as initiator caspases (caspase-2, -8, -9 and -10) and executioner caspases (caspase-3, -6, and -7). Inhibition of apoptosis results in number of cancers, autoimmune diseases, inflammatory diseases and viral infection. To identify small molecule compounds that induce apoptosis, a homogeneous, luminescent Caspase-Glo 3/7 assay was used. Wild type HepG2 cells were used to screen Tox21 libraries for identifying caspase-3/7 activity inducers. Also cytotoxicity of the compounds was tested in parallel by measuring the cell viability using CellTiter-Fluor assay system in the same wells.
Tox21 Assay Protocol Summary: HepG2 cells were dispensed at 2,000 per well in 5uL of culture medium into white solid bottom 1536-well plates (Corning Life Sciences, Corning, NY) using a Multidrop Combi (Thermo Scientific, Waltham, MA) dispenser. The assay plates were incubated at 37 C and 5% CO2 for 5hr, and then 23nL of compounds dissolved in DMSO and positive control were transferred using a Pintool station ([…], San Diego, CA). The assay plates were incubated at 37C and 5% CO2 for 17hr. For cytotoxicity read, after 16hr incubation at 37C, 1uL CellTiter-Fluor reagent (Promega Corporation, Madison, WI) was added to each well of the assay plates using Flying Reagent Dispenser (FRD, Aurora Discovery, San Diego, CA). After 1hr incubation at 37C and 5% CO2, the fluorescence signal was quantified using a ViewLux plate reader (PerkinElmer, Shelton, CT).
% is set by controls: 0 for no effect and ±100 for the full control effect; potency is the fitted concentration of half-maximal effect.

Row | Structure (SMILES) | activity change, negative = cytotoxicity | Potency
1 | CCOC(=O)/C=C/c1ccccc1 | 1.95% | –
2 | CCC(C)(CCC(C)C)C(=O)O (stereo not given) | -1.46% | –
3 | CCCCCCCCC1CCC(=O)O1 (stereo not given) | 1.64% | –
4 | Oc1ccccc1-c1nnco1 | 7.33% [at 42.5 µM] | –
5 | COc1nccnc1NS(=O)(=O)c1ccc(N)cc1 | -2.95% [at 42.5 µM] | –
6 | O=C(Nc1ccc(Cl)c(Cl)c1)C1CC1 | 7.55% [at 42.5 µM] | –
7 | BrCCCCCBr | -6.73% | –
8 | CC(=O)c1ccc2c(c1)Cc1ccccc1-2 | 2.32% | –
9 | Cc1cccc(C)c1NC(=O)c1ccccc1C(=O)O | 3.74% [at 42.5 µM] | –
10 | COc1cc(NS(=O)(=O)c2ccc(N)cc2)nc(OC)n1 | 3.63% [at 42.5 µM] | –
11 | CCCCCCCCSCC | 2.72% | –
12 | CCNC(=O)C1CC(C)CCC1C(C)C (stereo not given) | 0.264% | –
13 | Cc1cc(NC(=O)C2=C(O)c3ccccc3S(=O)(=O)N2C)no1 | 0.742% [at 42.5 µM] | –
14 | Cc1ccsc1/C=C/C1=NCCCN1C | -1.25% [at 42.5 µM] | –
15 | CNS(=O)(=O)CCc1ccc2[nH]cc(C3CCN(C)CC3)c2c1 | 0.593% [at 42.5 µM] | –
16 | O=P(O)(O)OP(=O)(O)O | 2.02% | –
17 | CCCN1C[C@H](CSC)C[C@@H]2c3cccc4[nH]cc(c34)C[C@H]21 | -6.57% [at 42.5 µM] | –
18 | CC1=C(C(=O)O)N2C(=O)[C@@H](NC(=O)[C@H](N)c3ccc(O)cc3)[C@H]2SC1 | 6.34% [at 42.5 µM] | –
19 | O=S(=O)(O)CCN1CCN(CCO)CC1 | 7.75% | –
20 | COCCOCCOCCOCCO | 1.66% | –

Row | Structure (SMILES) | activity change, negative = cytotoxicity | Potency
21 | CN(C)c1ccc(C=O)cc1 | 4.77% | –
22 | N[C@@H](COP(=O)(O)O)C(=O)O | 5.73% [at 19 µM] | –
23 | O=C(O)c1cc(Br)c(O)c(Br)c1 | -4.12% | –
24 | CCCCCCCCC(=O)Cl | 5.35% | –
25 | CC(C)(C)NC(N)=O | 3.18% | –
26 | CC(C)CCCCOC(=O)c1ccccc1C(=O)OCCCCC(C)C | 3.72% | –
27 | CCCCCCOc1ccccc1C(N)=O | -1.8% [at 42.5 µM] | –
28 | CC1(C)S[C@@H]2[C@H](N=CN3CCCCCC3)C(=O)N2[C@H]1C(=O)O | 8.29% [at 42.5 µM] | –
29 | O=C(NCCN1CCOCC1)c1ccc(Cl)cc1 | 1.97% [at 42.5 µM] | –
30 | O=Cc1ccc(Cl)c(Cl)c1 | -2.27% | –
31 | CC(CO)c1ccccc1 (stereo not given) | 2.27% | –
32 | CCCC(=O)C(C)=O | 2.49% | –
33 | CCC(C=O)CC | 0.867% | –
34 | O=S(O)(O)=S | -0.702% [at 8.39 µM] | –
35 | c1ccc2nccnc2c1 | 1.62% | –
36 | COC(=O)C1CC(=O)C(C(=O)OC)CC1=O (stereo not given) | 9.03% [at 8.39 µM] | –
37 | Nc1ccc2cc(S(=O)(=O)O)cc(O)c2c1 | – | 60.8 µM (active)
38 | COc1cc2c(cc1OC)C(=O)CC2 | 2.31% [at 42.5 µM] | –
39 | CC(C)CCCC(C)(C)O | 1.68% | –
40 | CN1CCN(CC(=O)N2c3ccccc3C(=O)Nc3cccnc32)CC1 | -1.47% [at 8.39 µM] | –
